Test results taken from PubChem BioAssay (NCATS).
Records with an inconclusive call do not appear. The source made the active and inactive calls. Unless noted, no rule for the calls is given here.

Assays:
[1] = qHTS profiling of the MIPE4 collection as inhibitors of Plasmodium falciparum (3D7) proliferation (AID 743344);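 also: scaled between DMSO vehicle wells and 0.29 µM artemisinin as full inhibition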; conditions: P. falciparum 3D7 in erythrocytes, SYBR Green DNA fluorescence, 72 h; at 28.5 µM unless noted
Procedure, shortened: (§1)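 Erythrocytes infected with P. falciparum (0.3% parasitemia, 2.5% hematocrit) incubated with compounds 72 h at 37 C, 5% CO2. Lysis with saponin/Triton buffer containing SYBR Green I, overnight at room temperature in the dark; DNA fluorescence (485/535 nm) normalised to 0.29 uM artemisinin and DMSO.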

[2] = qHTS profiling of the MIPE4 collection as inhibitors of Plasmodium falciparum (DD2) proliferation (AID 743345); conditions: P. falciparum Dd2 in erythrocytes, SYBR Green DNA, 72 h; at 28.5 µM unless noted
Procedure, shortened: as §1

[3] = qHTS profiling of the MIPE4 collection as inhibitors of Plasmodium falciparum (DD2) proliferation (Rep 2) (AID 743346); conditions: P. falciparum Dd2 in erythrocytes, SYBR Green DNA, 72 h; at 28.5 µM unless noted
Procedure, shortened: as §1

[4] = qHTS profiling of the MIPE4 collection as inhibitors of Plasmodium falciparum (HB3) proliferation (AID 743347);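 also: plate controls were DMSO vehicle wells for no effect and artemisinin wells for full effect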; conditions: P. falciparum HB3 in erythrocytes, SYBR Green DNA, 72 h; at 28.5 µM unless noted
Procedure, shortened: as §1

[5] = High-throughput drug toxicity screening in the BPDCN cell line Cal-1 (AID 1224825); conditions: Cal-1 BPDCN cell viability, qHTS; at 45.8 µM (top of the series) unless noted
Procedure, shortened: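 Exponentially growing Cal-1 cells, 500 per well in phenol red-free RPMI with 10% FBS, were exposed to compounds for 48 h at 37 °C, 5% CO2. Viability was read by CellTiter-Glo luminescence and normalised to DMSO (100%) and 9.2 uM bortezomib (0%).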

[6] = qHTS assay for measurement of the activity of small molecule inhibitors on Zika virus induced Caspase-3 activity in human iPSC derived neural progenitor cells (hNPCs) (AID 1224857; active = well fitted curve in the direction sought with a large enough effect; an effect the other way counts as inactive or inconclusive; also: % of control where 0% means no effect; nearly all actives have a fitted effect of over 65% in size)
Procedure, shortened: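 Cells were plated at 350 per well and grown 16 to 20 hours. Compound pretreatment lasted one hour, after which ZIKV (2 FFU/cell) was added for 6 hours. Percent inhibition was normalized between uninfected and infected controls.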

[7] = qHTS assay for measurement of the activity of small molecule inhibitors on Zika virus induced Caspase-3 activity in human astrocytoma cells (AID 1224859; active = well fitted curve in the direction sought with a large enough effect; an effect the other way counts as inactive or inconclusive;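 also: plate controls were ZIKV-infected untreated cells for no effect and uninfected cells for full effect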)
Procedure, shortened: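 Percent inhibition of virus-induced caspase-3/7 signal is calculated against uninfected and ZIKV-infected control cells. Cells are SNB-19, infected at 2 FFU/cell for 6 h after 1 h compound exposure.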

[8] = qHTS Assay for Identifying Gametocytocidal Compounds (AID 743244; active = well fitted curve in the direction sought with a large enough effect; an effect the other way counts as inactive or inconclusive;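 also: % is scaled to controls: 0 for no effect and ±100 for the full control effect; actives lower the fluorescent signal which means gametocytes are killed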); conditions: P. falciparum 3D7 stage III-V gametocytes, alamarBlue, 72 h; max response: stronger effect = lower value
Procedure, shortened: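 3D7 gametocytes, stages III–V, 20,000/well; cpd 72 h, 37 °C/5% CO2; + alamarBlue 24 h; fluor. Ex 525/Em 598.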

[9] = qHTS profiling for inhibitors of Plasmodium falciparum (3D7) proliferation (AID 743322);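 also: infected erythrocytes exposed to compound for 72 h before lysis; 100% = DMSO vehicle wells and 0% = 0.29 µM artemisinin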; conditions: P. falciparum 3D7 proliferation; at 28.7 µM (top of the series) unless noted
Procedure, shortened: as §1

[10] = qHTS profiling for inhibitors of Plasmodium falciparum (DD2) proliferation (AID 743323); conditions: lower = more inhibition; at 28.7 µM (top of the series) unless noted
Procedure, shortened: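 Parasite proliferation measured via DNA-dye fluorescence, as uninfected erythrocytes lack DNA. Cultures at 0.3% parasitemia and 2.5% hematocrit incubated 72 h with compound; signal scaled between vehicle and 0.29 uM artemisinin wells.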

[11] = qHTS profiling for inhibitors of Plasmodium falciparum (HB3) proliferation (AID 743324; active = well fitted curve in the direction sought with a large enough effect; an effect the other way counts as inactive or inconclusive;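 also: 100% = DMSO vehicle wells and 0% = artemisinin-treated control wells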); conditions: Plasmodium falciparum HB3 blood-stage proliferation; at 28.7 µM (top of the series) unless noted
Procedure, shortened: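 P. falciparum HB3 grown in erythrocytes (0.3% parasitemia, 2.5% hematocrit final) with compound for 72 h at 37 C, 5% CO2. Parasite DNA detected by SYBR Green after saponin/triton lysis overnight; normalized to 0.29 uM artemisinin and DMSO.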

Structure (SMILES)	parasite growth, % of DMSO control [1]	parasite growth remaining, % of DMSO control (lower = more inhibition) [2]	parasite growth, % of control (lower = inhibition) [3]	growth, % of control [4]	viability (% of control) [5]	Potency [6]	Potency [7]	max response [8]	remaining parasite growth % (stronger effect = lower value) [9]	activity, percent of control [10]	remaining proliferation (% of control), lower = more inhibition [11]
Cc1ccc(S(=O)(=O)OCC(=O)Nc2ccc(C(=O)O)c(O)c2)cc1	61.2%	85.7%	124%	75.5%	25.4%	inactive	inactive				
COc1cc2ncn(-c3cc(OCc4ccccc4S(C)(=O)=O)c(C#N)s3)c2cc1OC	76.2%	103%	75.9%	90.8%	95.9%	inactive	inactive				
N#Cc1c(N(CC(=O)O)CC(=O)O)sc(C(=O)O)c1CC(=O)O	86.7%	91.9%	139%		9.17%	inactive	inactive	-8.64% (inactive)			
C[C@@H](NC(=O)c1ncnc(N)c1Cl)c1ncc(C(=O)Nc2cc(C(F)(F)F)c(Cl)cn2)s1	63.1%	87.8%	58.8%	60.9%	66.8%	inactive	inactive				
Cc1ccc(S(=O)(=O)Nc2nc3ccccc3nc2Nc2ccc3nsnc3c2)cc1	25.4% [at 9.64 µM]		36% [at 9.64 µM]	77.4% [at 9.64 µM]	14.1% [at 23.2 µM]	inactive	inactive				
CCC(=O)OCC(=O)[C@@]1(OC(=O)CC)[C@@H](C)C[C@@H]2[C@H]3CCC4=CC(=O)C=C[C@]4(C)[C@@]3(F)[C@@H](O)C[C@@]21C	12%	64.4%	39.1%	48.2%	15%	inactive	inactive				
Nc1ncnc2c1ncn2[C@@H]1O[C@H](CO)[C@@H](O)[C@@H]1O		98%	6.61%	6.56%	18.3%		inactive				
C[C@@H]1[C@H](O)[C@@H](C)C=CC=CC=CC=CC=CC=CC=C[C@H](O[C@@H]2O[C@H](C)[C@H](O)[C@H](N)[C@@H]2O)C[C@@H]2O[C@](O)(C[C@@H](O)C[C@@H](O)[C@H](O)CC[C@@H](O)C[C@@H](O)CC(=O)O[C@H]1C)C[C@H](O)[C@@H]2C(=O)O	16.7%	9.78%	7.41%	29.7%	4.45%	inactive	inactive				
OC1CCC(Nc2ncc3nc(Nc4c(F)cc(F)cc4F)n([C@@H]4CCOC4)c3n2)CC1 (some centres not stated)	38.4%	84.7%	59.6%	43.4%	13.2%	inactive	inactive				
COc1nccc(-c2c(-c3ccc(F)cc3)ncn2C2CCNCC2)n1	36.4%	51.4%	41%	35.6%	73.4%		inactive				
CCc1cccc(CC)c1NC(=O)N1Cc2[nH]nc(NC(=O)c3ccc(N4CCN(C)CC4)cc3)c2C1	19%	82.8%	21.6%	6.85%	12.8%		inactive				
CCOC(=O)[C@H]1O[C@H]1C(=O)N[C@@H](CC(C)C)C(=O)NCCC(C)C	15.6%	12.9%	15.6%		95%	inactive	inactive				
CN[C@@H](C)[C@H]1[C@H](O)C[C@@]2(C)[C@@H]3CC[C@H]4C(C)(C)[C@@H](NC)CC[C@@]45C[C@@]35CC[C@]12C	16.9%	50.3%	12.6%	13.3%	89.5%	inactive	inactive				
CCCCC(F)(F)[C@@]1(O)CC[C@H]2[C@H](CC(=O)[C@@H]2CCCCCCC(=O)O)O1	77.3%	99.5%	70.3%	83%	106%	inactive	inactive				
CCOC(=O)[C@@H](N)CCC(=O)N[C@@H](CSCc1ccccc1)C(=O)N[C@@H](C(=O)OCC)c1ccccc1	89.7%	86.5%	163%	101%	90.7%	inactive	inactive		51.1%	92%	64.9%
FC(F)(F)c1ccc(C=Cc2nc(COc3ccc(CCCCn4ccnn4)cc3)co2)cc1	77.3%	85.5%	62.6%	83.1%	17.8%	inactive					
CC1(C)[C@H]2CC[C@]3(C)[C@@H](C(=O)C=C4[C@@H]5C[C@@](C)(C(=O)O)CC[C@]5(C)CC[C@]43C)[C@@]2(C)CC[C@@H]1O	93.2%	98.1%	84.9%	87.6%	111%	inactive					
OC(c1cc(C(F)(F)F)nc2c(C(F)(F)F)cccc12)C1CCCCN1 (configuration not stated)	11%	9.36%	23.2%	61.8%	7.54%	inactive	inactive				
Cc1ccc(C2=Nc3ccc(Cl)cc3OC2)cc1	30.3%	94.3%	26.5%	55.7%	85%	inactive	inactive				
CCCCC(C=O)NC(=O)C(CC(C)C)NC(=O)OCc1ccccc1 (configuration not stated)	4.5%	8.7%	9.29%	4.08%	62.2%	inactive	inactive				
CC(C)(C)c1[nH]cnc1C=c1[nH]c(=O)c(=Cc2ccccc2)[nH]c1=O	20.3% [at 57.5 µM]		23.1% [at 57.5 µM]	7.41% [at 57.5 µM]	5.98% [at 92.2 µM]	inactive	inactive	-26.5% (inactive)			
CCC=CC[C@H]1C(=O)CC[C@@H]1CC(=O)OC	62.5%	109%	86.4%		107%	inactive		12% (inactive)	94.5%	93.1%	113%
COc1c(C)c2c(c(O)c1CC=C(C)CCC(=O)OCCN1CCOCC1)C(=O)OC2	16.6%	18.6%	15.1%	9.76%	13.5%		inactive				
